Screening data as filed in PubChem.
Sa ugtP lethal – growth inhibition of S. aureus ugtP deletion strain; S. aureus RN4220 ugtP deletion, OD600 growth, 16 h; AID 1259309; growth inhibition, % (concentration not given with the values); 330,000 compounds, 0.54% hits; in the data active = growth inhibition above about 68%;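 note: plate controls were untreated wells for no effect and antibiotic for full effect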
RN4220 kill – S. aureus RN4220 growth inhibition | OD600, 16 h | inhibition, % (no concentration beside the values) | 330,000 compounds, 0.33% hits; in the data active = inhibition above about 85%;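 note: plate controls were untreated cells for no effect and reference antibiotic for full effect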
SSB-PriA inh – blocks PriA binding to SSB C-terminal tail; AlphaScreen SSBct-PriA binding, biotinylated peptide; inhibition, % at 33 µM; 430,000 compounds, 0.6% hits; AID 1272365; in the data active = inhibition mostly above about 37%, no sharp cut-off; inactive = mostly below about 20%;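 note: plate controls were negative control peptide for no effect and reference peptide for full effect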
* = called active by the depositor; i = inactive; . = no result shown; ! = not confirmed by another sample. Sampled rows, rich in hits. Any-hit rate of the full collection: about 1%.

SMILES | Sa ugtP lethal | RN4220 kill | SSB-PriA inh
Cc1cccc(C(=O)NCC(=O)NNC(=O)c2ccccc2O)c1 | 3 | 0 | 9
CC(=O)Nc1cccc(C(=O)Nc2nc(-c3ccccn3)cs2)c1 | . | . | 67*
O=C(NCC1CCN(C(=O)c2cccnc2)CC1)C(c1ccccc1)c1ccccc1 | . | . | -26
COC(CNC(=O)CSc1ccc(F)cc1)c1ccccc1Cl (stereo not drawn) | . | . | -9
Cc1cccnc1Nc1nc(-c2ccccn2)cs1 | 99* | 98* | 68*
O=C(Nc1ccc2c3c(cccc13)CC2)c1sc2ccccc2c1Cl | . | . | -7
O=C1C(Cl)=C(NCCc2ccccc2)C(=O)c2ccccc21 | 13 | 37 | 31
CC(=O)c1c(C)[nH]c(C(=O)Nc2nc(-c3ccc(-c4ccccc4)cc3)cs2)c1C | -4 | 17 | 1
COc1cc(Nc2c(C#N)cnc3ccc(Cl)cc23)cc(OC)c1OC | . | . | -5
CON=Cc1ccc(Sc2ccccc2)c([N+](=O)[O-])c1 | 23 | 10 | 55*
Cc1ccc(S(=O)(=O)Nc2cc(Cl)c(O)c3ncccc23)cc1 | . | . | 45*
O=S(=O)(Nc1cccc(-c2nc3cccnc3s2)c1)c1ccc2c(c1)CCCC2 | 93* | 16 | -4
Cn1c(SCC(=O)NN=C/C=C/c2ccccc2[N+](=O)[O-])nc2ccccc21 | 10 | 9 | 5
CNC[C@H](CC1CCCCC1)NC[C@H](CO)NCC1(c2ccccc2)CC1 | . | . | -2
Cc1cc(=O)n(CCNC(=O)c2nc3nc(C)cc(C)n3n2)cn1 | . | . | -7
CC1=Nc2ccccc2/C1=C/c1sc(=N)n(-c2nccs2)c1O | 98* | 97* | .
CO[C@@](C)(CNS(=O)(=O)C1CC1)c1ccccc1F | . | . | 1
CSc1ncccc1C(=O)N1CCC(CNC(=O)c2ccccn2)CC1 | . | . | -4
COc1ccc(C(=O)CN2CC(c3nc(Cc4ccccc4)no3)C2)cc1 | . | . | -7
Fc1ccc2c(c1)C(c1ccc(N3CCOCC3)cc1)=NNC(c1cccs1)=N2 | -3 | -2 | 40*
O=C1C(=O)c2ccccc2-c2ccccc21 | . | . | 14
Cc1cc(-c2nnc(NC(=O)Cc3ccc(S(C)(=O)=O)cc3)o2)n(C)n1 | . | . | 43*
CCN(c1cccc(C)c1)c1nc2ccsc2c(=O)s1 | 88* | -3 | -11
CN(C)CCCn1c(SCC(=O)Nc2nc(-c3cccc(Br)c3)cs2)nc2ccccc2c1=O | 100* | 101* | 17
Cc1ccccc1NC(=O)Cn1c(Cc2ccccc2)nc2ccccc21 | . | . | -6
SMILES | Sa ugtP lethal | RN4220 kill | SSB-PriA inh
COc1ccc(OC)c(NC(=O)CSc2nnc3ccc(-c4ccco4)nn23)c1 | . | . | 0
O=S(=O)(O)c1cc(Cl)cc(N=Nc2ccc(O)cc2O)c1O | . | . | -3
CCCCCc1cc(=O)oc2c(C(CCN(CC)CC)c3ccc(N(C)C)cc3)c(OC)cc(OC)c12 (stereo not drawn) | -1 | -7 | 67*
Cc1cccnc1NC(=O)c1c[nH]c2ccc(F)cc2c1=O | . | . | -11
NC(=O)N/N=C/CCc1ccccc1 | . | . | i
O=C(Oc1c(Cl)cc(Cl)c2cccnc12)c1ccco1 | 98* | 99* | -9
O=C(NCCS(=O)(=O)N1CCc2ccccc2C1)c1ccc(F)c(F)c1 | . | . | -12
CC(=O)Nc1ccc(C(=O)NCCNC(=O)NCc2ccc(Cl)cc2)cc1 | . | . | -9
Cc1ccc(O)c(C(=O)CC(=O)c2cccc(F)c2)c1 | 100* | 78 | 9
O=C(NCC1CCN(c2ccccn2)CC1)C(=O)Nc1ccccc1C(F)(F)F | . | . | 6
O=C(NN=Cc1ccc([N+](=O)[O-])o1)c1cc(-c2cccc(Br)c2)nc2ccccc12 | 100* | 115* | 19
CCCOc1ccc(-c2nc(C#N)c(N3CCC(C(N)=O)CC3)o2)cc1 | -1 | 4 | -4
C[C@H](NC(=O)c1ccccc1)C(=O)Nc1nc(-c2ccccn2)cs1 | 1 | 3 | 62*
COc1cc(OC)c(OC)cc1C=NN(C)c1ccccc1 | 3 | -1 | 73*
Cc1nnsc1S(=O)c1ccc(Cl)cc1 (stereo not drawn) | 14 | 5 | -17
CCOC(=O)c1cnn(-c2ncnc3sc4c(c23)CCC4)c1N | 3 | 18 | -13
Clc1ccc(-c2cc3ccccc3nc2N2CCOCC2)cc1 | 93* | 2 | -21
CCSc1nnc(NC(=O)c2ccccn2)s1 | -6 | 0 | 86*
O=C(NCCC1=CCCCC1)C(=O)NCC(O)(c1cccs1)C1CC1 (stereo not drawn) | . | . | -6
CC1=Nc2ccccc2C1=Cc1sc(=N)n(-c2nccs2)c1O | . | . | 33
Nc1ccccc1-[n+]1c(-c2ccccc2)cc(-c2ccccc2)cc1-c1ccccc1 | -10 | 0 | 12
CCc1cccc(Nc2c([N+](=O)[O-])cc(C(=O)N3CC(=O)Nc4ccccc43)cc2[N+](=O)[O-])c1 | 1 | 1 | 48*
CC(O)(CNC(=O)Cc1c(F)cccc1Cl)C1CC1 (stereo not drawn) | . | . | -5
CN1C(=O)NC2(CCN(CC(=O)NCC3CCCO3)CC2)C1=O (stereo not drawn) | . | . | -8
O=C(NCCSC1CCOCC1)c1cncc(Br)c1 | . | . | -12
COc1ccc(-c2cn3c(C)c(C(=O)N(Cc4ccccc4)c4ccccc4)sc3n2)cc1 | . | . | 12
Cc1cc(N2CCC(NC(=O)C(C)Oc3ccccc3)CC2)n[nH]1 (stereo not drawn) | . | . | 3
Cn1c(=O)c2c(SCc3cccc(C(F)(F)F)c3)nc(CC(C)(C)C)nc2n(C)c1=O | . | . | -15
O=C(O)Cc1nc(-c2ccccn2)n[nH]1 | . | . | 30
